This passage reports growth results from PubChem BioAssay (NCI).

Test systems include SR leukemia; RPMI-8226 leukemia; OVCAR-8 ovarian; OVCAR-4 ovarian; SK-OV-3 ovarian; IGROV1 ovarian; OVCAR-3 ovarian; HS 578T breast; NCI/ADR-RES ovarian; OVCAR-5 ovarian.
Test in all cases: NCI-60 one-dose screen, 48 h (100 = growth as untreated, 0 = no growth, -100 = all killed)
Conditions in all cases: 10 µM unless noted

Several values for one entry are separate records, joined by “and”; a condition that tells them apart may be missing. Equal entries are not always repeated. The panel holds about 83,000 compounds, 20% with a hit somewhere; the sample as a whole holds those more often.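 Activity criterion: percent growth below 10, measured after cells in 96-well plates were exposed to a single compound concentration for 48 hours.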 Unmarked numbers belong to inactive results. Activity calls are given as the source filed them.

For the compound `N#C/C(=C\c1ccccc1Cl)c1cc2ccccc2[nH]1`, the growth with SR leukemia is 60%; with RPMI-8226 leukemia it was 77.1%; in the assay on OVCAR-8 ovarian, 96.4%; in the assay with OVCAR-4 ovarian, 96.4%; in the assay on SK-OV-3 ovarian, 76.3%; in the assay on IGROV1 ovarian, 84.7%. For the same compound, the growth with OVCAR-3 ovarian is 101%; in the assay with HS 578T breast it was 92.9%; in the assay with NCI/ADR-RES ovarian it was 95.5%.
For the compound `COc1ccc(C2=C(CN)C(O)NC(=NCC(=O)c3ccc4ccccc4c3)N2)cc1` (stereo not drawn), the growth in the assay on SR leukemia is 99.4%; with RPMI-8226 leukemia, 119%; in the assay with OVCAR-8 ovarian it was 98.8%; with OVCAR-4 ovarian it was 107%; in the assay with SK-OV-3 ovarian it was 89.4%; in the assay on IGROV1 ovarian, 102%. The growth in the assay with OVCAR-3 ovarian is 99.9%; in the assay on HS 578T breast it was 116%; in the assay with NCI/ADR-RES ovarian, 103%.
Regarding `CN1C(=O)N(C)C2(c3ccccc3)N(CC(=O)Nc3ccccc3O)C(=O)NC12c1ccccc1` (stereo not drawn), the growth in the assay on SR leukemia was 112%; in the assay with RPMI-8226 leukemia it was 106%; with OVCAR-8 ovarian, 102%; in the assay on OVCAR-5 ovarian, 104%; with OVCAR-4 ovarian, 99.3%; in the assay on SK-OV-3 ovarian, 100%. The growth was 101% in the assay on IGROV1 ovarian, 105% with HS 578T breast and 99.8% in the assay on NCI/ADR-RES ovarian.
For `COc1c(F)cc(-n2c(C(=O)N3CC(F)C3)cc3cccnc32)cc1F`, the growth was 97.1% in the assay with SR leukemia; 95.1% in the assay on RPMI-8226 leukemia; 102% in the assay with OVCAR-8 ovarian; 97.1% with OVCAR-4 ovarian; 111% with SK-OV-3 ovarian; 94.4% in the assay on IGROV1 ovarian. The growth with OVCAR-3 ovarian is 101%; in the assay on NCI/ADR-RES ovarian, 90.7%.
`O=C(CCl)n1nnnc1Cc1ccccc1`: the growth was 93.5% with SR leukemia; 96.3% with RPMI-8226 leukemia; 91.1% in the assay on OVCAR-8 ovarian; 105% in the assay with OVCAR-4 ovarian; 93.6% with SK-OV-3 ovarian; 107% with IGROV1 ovarian. For the same compound, the growth in the assay on OVCAR-3 ovarian was 112%; in the assay on HS 578T breast, 121%; with NCI/ADR-RES ovarian it was 101%.
Take `CN(C)C(=O)c1cc2cnc(Nc3ccc(-c4csc5c(=S)cc(N6CCOCC6)oc45)cc3)nc2n1C1CCCC1`: the growth with SR leukemia is -3.12% (active); in the assay with RPMI-8226 leukemia, -35.9% (active); in the assay on OVCAR-8 ovarian it was 7.87% (active); with OVCAR-5 ovarian, 17%; with OVCAR-4 ovarian, 18.5%; with SK-OV-3 ovarian it was 16.4%. In addition, the growth in the assay on IGROV1 ovarian is 8.93% (active); in the assay with NCI/ADR-RES ovarian, 14.1%.
For `CC[C@]12CN3CCc4c([nH]c5ccccc45)[C@@](C(=O)OC)(c4cc5c(cc4OC)N(C)[C@H]4[C@@](O)(C(=O)OC)[C@H](OC(C)=O)[C@]6(CC)C=CCN7CC[C@]54[C@@H]76)CC(C3)[C@H]1O2` (stereo partly drawn), the growth in the assay with SR leukemia is 14.4%; in the assay on RPMI-8226 leukemia it was 20.5%; in the assay with OVCAR-8 ovarian, 7.27% (active); in the assay on OVCAR-5 ovarian, 49%; in the assay on OVCAR-4 ovarian it was 28%; with SK-OV-3 ovarian, 22.1%. The growth is -60.4% (active) in the assay on OVCAR-3 ovarian, -25.1% (active) in the assay on HS 578T breast and 82% with NCI/ADR-RES ovarian.
Regarding `COc1ccc(/C=C(\C#N)c2cc3ccccc3[nH]2)cc1`, the growth is 11.4% in the assay with SR leukemia; 14.9% in the assay with RPMI-8226 leukemia; 32% with OVCAR-8 ovarian; 42.5% in the assay on OVCAR-5 ovarian; 62.4% with OVCAR-4 ovarian; 47.7% in the assay with SK-OV-3 ovarian. Moreover, the growth is 45.7% in the assay on IGROV1 ovarian, 22.9% in the assay with HS 578T breast and -6.87% (active) with NCI/ADR-RES ovarian.
In the case of `Nc1ccc(S(=O)(=O)c2ccc(N)cc2)cc1`, the growth in the assay on SR leukemia is 99.7% and 121%; with RPMI-8226 leukemia, 96.7% and 85.4%; in the assay with OVCAR-8 ovarian, 97.2% and 93.1%; in the assay with OVCAR-4 ovarian it was 111% and 117%; with SK-OV-3 ovarian, 118% and 102%; in the assay with IGROV1 ovarian it was 108% and 61%. For the same compound, the growth with OVCAR-3 ovarian is 121% and 112%; in the assay on HS 578T breast it was 106% and 96.8%; in the assay on NCI/ADR-RES ovarian, 101% and 97.2%.
For the compound `COc1ccc(-c2cc(-c3cc(OC)c(OC)c(OC)c3)c(C#N)c(=O)n2CCCCC(=O)O)cc1`, the growth in the assay with SR leukemia was 72.6%; with RPMI-8226 leukemia, 84.3%; with OVCAR-8 ovarian, 92.4%; in the assay on OVCAR-4 ovarian, 91.5%; in the assay with SK-OV-3 ovarian, 125%; in the assay with IGROV1 ovarian, 104%. The values for the growth with OVCAR-3 ovarian, with HS 578T breast and in the assay with NCI/ADR-RES ovarian were 99.6%, 87.7% and 102%, respectively.
For the compound `CC(C)(C)CC(N)=O`, the growth with SR leukemia is 102%; with RPMI-8226 leukemia, 107%; in the assay with OVCAR-8 ovarian it was 97.7%; in the assay on OVCAR-4 ovarian it was 100%; with SK-OV-3 ovarian it was 88.2%; in the assay with IGROV1 ovarian it was 112%. Besides, the growth in the assay on OVCAR-3 ovarian was 110%; in the assay on NCI/ADR-RES ovarian, 102%.
With `O=C(O)C1C2CCC1C(O)C2` (stereo not drawn), the growth in the assay on SR leukemia was 96.2% and 88.2%; in the assay on RPMI-8226 leukemia it was 104% and 90.5%; in the assay on OVCAR-8 ovarian, 100% and 98.1%; with OVCAR-4 ovarian, 106% and 108%; with SK-OV-3 ovarian it was 105% and 98.8%; with IGROV1 ovarian it was 124% and 112%. The growth in the assay on OVCAR-3 ovarian was 108% and 96.9%; in the assay with HS 578T breast it was 110% and 109%.
As for `O=C(/C=C/c1ccc([N+](=O)[O-])cc1)c1ccccc1`, the growth with SR leukemia was 7.6% (active); with RPMI-8226 leukemia, 41.6%; in the assay on OVCAR-8 ovarian it was 98.3%; in the assay on OVCAR-4 ovarian, 98.1%; in the assay with SK-OV-3 ovarian it was 92.5%; in the assay with IGROV1 ovarian, 87.3%. Moreover, the figures for the growth with OVCAR-3 ovarian, in the assay with HS 578T breast and with NCI/ADR-RES ovarian were 99.6%, 93.2% and 103%, respectively.
